# Test results taken from PubChem BioAssay (EPA / NIEHS).
# Active and inactive are the calls of the source. The calls were made as follows, unless noted: active = hit-call score of the fitted dose curve at least 0.9, where 1 is the maximum; inactive = score below 0.9.
# Tests used:
# [1] = read-out: Protein phosphatase 2A (PPP2R4), PTPA (gene 5524); assay: LTEA_HepaRG_PPP2R4: Life Technologies and Expression Analysis (LTEA) Assay for Protein phosphatase 2A (PPP2R4) using HepaRG (AID 2283522); conditions: mRNA level, 48 h; actives raise or lower the signal
# Procedure, shortened: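 HepaRG, 48 h exposure, 8-pt half-log series from 100 uM, 0.5% DMSO vehicle, duplicates. Readout: PPP2R4 mRNA, Fluidigm qRT-PCR, housekeeping-normalized. Bidirectional curve fit vs DMSO baseline.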
# [2] = read-out: Phosphatase and tensin (PTEN), PTEN (gene 5728); assay: LTEA_HepaRG_PTEN: Life Technologies and Expression Analysis (LTEA) Assay for Phosphatase and tensin (PTEN) using HepaRG (AID 2283523); conditions: mRNA level, 48 h; actives raise or lower the signal
# Procedure, shortened: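 HepaRG, 48 h exposure, 8-pt half-log series from 100 uM top, 0.5% DMSO vehicle, duplicates. Readout: Fluidigm qRT-PCR of PTEN transcript; housekeeping normalization (ACTB, GAPDH, POLR2A). Gain or loss fitted relative to DMSO baseline.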
# [3] = read-out: solute carrier (SLC22A1), SLC22A1 (gene 6580); assay: LTEA_HepaRG_SLC22A1: Life Technologies and Expression Analysis (LTEA) Assay for solute carrier (SLC22A1) using HepaRG (AID 2283524); conditions: mRNA level, 48 h; actives raise or lower the signal
# Procedure, shortened: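 qRT-PCR readout (TaqMan, Fluidigm arrays) of SLC22A1 transcript, normalized to three housekeeping genes; bidirectional curve fit relative to 0.5% DMSO vehicle. Differentiated human HepaRG cells, 48 h chemical exposure, top concentration 100 uM, half-log steps, eight points.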
# [4] = read-out: Pyruvate Dehydrogenase Kinase 4 (PDK4), PDK4 (gene 5166); assay: LTEA_HepaRG_PDK4: Life Technologies and Expression Analysis (LTEA) Assay for Pyruvate Dehydrogenase Kinase 4 (PDK4) using HepaRG (AID 2283525); conditions: mRNA level, 48 h; actives raise or lower the signal
# Procedure, shortened: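 HepaRG (human liver line), 48 h chemical exposure, 8-pt half-log CRC top 100 uM, 0.5% DMSO vehicle, duplicates. Readout: TaqMan qRT-PCR of PDK4 mRNA, housekeeping-normalized; gain/loss fit relative to DMSO baseline.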
# [5] = read-out: NAD(P)H dehydrogenase [quinone] 1 (NQO1), NQO1 (gene 1728); assay: LTEA_HepaRG_NQO1: Life Technologies and Expression Analysis (LTEA) Assay for NAD(P)H dehydrogenase [quinone] 1 (NQO1) using HepaRG (AID 2283526); conditions: mRNA level, 48 h; actives raise or lower the signal
# Procedure, shortened: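 qRT-PCR read-out (Fluidigm TaqMan), normalized to three housekeeping genes, after 48 h chemical exposure of HepaRG cells. Concentrations: eight points, top 100 uM, half-log steps, 0.5% DMSO vehicle. Gain or loss of signal fitted relative to DMSO.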
# [6] = read-out: succinate dehydrogenase complex iron sulfur subunit B (SDHB), SDHB (gene 6390); assay: LTEA_HepaRG_SDHB: Life Technologies and Expression Analysis (LTEA) Assay for succinate dehydrogenase complex iron sulfur subunit B (SDHB) using HepaRG (AID 2283528); conditions: mRNA level, 48 h; actives raise or lower the signal
# Procedure, shortened: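 Readout is SDHB transcript level by qRT-PCR, normalised to three housekeeping genes and fitted bidirectionally against 0.5% DMSO vehicle. Human HepaRG cells were treated for 48 h at up to 100 uM.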
# [7] = read-out: Signal transducer and activator of transcription 3 (Homo sapiens) (UniProt P40763); assay: LTEA_HepaRG_STAT3: Life Technologies and Expression Analysis (LTEA) Assay for Signal transducer and activator of transcription (STAT3) using HepaRG (AID 2283529); conditions: mRNA level, 48 h; actives raise or lower the signal
# Procedure, shortened: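 HepaRG, 48 h exposure, 8-pt half-log series (top 100 uM), 0.5% DMSO vehicle, duplicates. Readout: STAT3 transcript by Fluidigm qRT-PCR, housekeeping-normalized; bidirectional fit vs DMSO baseline.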
# [8] = read-out: solute carrier (SLCO1B1), SLCO1B1 (gene 10599); assay: LTEA_HepaRG_SLCO1B1: Life Technologies and Expression Analysis (LTEA) Assay for solute carrier (SLCO1B1) using HepaRG (AID 2283530); conditions: mRNA level, 48 h; actives raise or lower the signal
# Procedure, shortened: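 Differentiated human HepaRG cells were exposed for 48 h in serum-free induction medium to eight half-log concentrations, top 100 uM, in 0.5% DMSO. SLCO1B1 mRNA was measured by qRT-PCR, normalized to ACTB, GAPDH and POLR2A, and fitted bidirectionally against DMSO.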
# [9] = read-out: sulfotransferase 2A1 (SULT2A1), SULT2A1 (gene 6822); assay: LTEA_HepaRG_SULT2A1: Life Technologies and Expression Analysis (LTEA) Assay for sulfotransferase 2A1 (SULT2A1) using HepaRG (AID 2283531); conditions: mRNA level, 48 h; actives raise or lower the signal
# Procedure, shortened: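 HepaRG human liver cells, 48 h exposure in serum-free induction medium to 8 half-log concentrations topping at 100 µM (0.5% DMSO), duplicate wells. SULT2A1 mRNA measured by TaqMan qRT-PCR, normalized to ACTB/GAPDH/POLR2A; bidirectional fit against DMSO.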
# [10] = read-out: Transforming Growth Factor (TGFA), TGFA (gene 7039); assay: LTEA_HepaRG_TGFA: Life Technologies and Expression Analysis (LTEA) Assay for Transforming Growth Factor (TGFA) using HepaRG (AID 2283532); conditions: mRNA level, 48 h; actives raise or lower the signal
# Procedure, shortened: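 qRT-PCR read-out of TGFA transcript, normalized to three housekeeping genes, fitted bidirectionally against 0.5% DMSO baseline. Human HepaRG cultures received chemicals for 48 h at eight half-log concentrations, top 100 uM.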
# [11] = read-out: Transforming Growth Factor (TGFB1), TGFB1 (gene 7040); assay: LTEA_HepaRG_TGFB1: Life Technologies and Expression Analysis (LTEA) Assay for Transforming Growth Factor (TGFB1) Transporter using HepaRG (AID 2283533); conditions: mRNA level, 48 h; actives raise or lower the signal
# Procedure, shortened: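 Differentiated HepaRG cells exposed 48 hr in serum-free induction medium to eight half-log concentrations up to 100 uM (0.5% DMSO), duplicate; TGFB1 mRNA by TaqMan qRT-PCR normalised to ACTB, GAPDH, POLR2A; bidirectional fit against DMSO.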
# [12] = read-out: Tumor necrosis factor receptor 1 (TNFRSF1A), TNFRSF1A (gene 7132); assay: LTEA_HepaRG_TNFRSF1A: Life Technologies and Expression Analysis (LTEA) Assay for Tumor necrosis factor receptor 1 (TNFRSF1A) using HepaRG (AID 2283535); conditions: mRNA level, 48 h; actives raise or lower the signal
# Procedure, shortened: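 Differentiated HepaRG cells in serum-free induction medium, exposed 48 h in duplicate to 8 half-log concentrations up to 100 uM in 0.5% DMSO. TNFRSF1A mRNA by Fluidigm TaqMan qRT-PCR, normalized to ACTB, GAPDH, POLR2A; bidirectional fit.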
# [13] = read-out: Cellular tumor antigen p53 (Homo sapiens) (UniProt P04637); assay: LTEA_HepaRG_TP53: Life Technologies and Expression Analysis (LTEA) Assay for Tumor Protein P53 (TP53) using HepaRG (AID 2283537); conditions: mRNA level, 48 h; actives raise or lower the signal
# Procedure, shortened: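 Read-out is TP53 transcript level by microfluidic qRT-PCR, normalised to three housekeeping genes and fitted bidirectionally against DMSO. Human HepaRG cells received compounds for 48 h, highest concentration 100 uM.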
# [14] = read-out: UDP glucuronosyltransferase (UGT1A1), UGT1A1 (gene 54658); assay: LTEA_HepaRG_UGT1A1: Life Technologies and Expression Analysis (LTEA) Assay for UDP glucuronosyltransferase (UGT1A1) using HepaRG (AID 2283538); conditions: mRNA level, 48 h; actives raise or lower the signal
# Procedure, shortened: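 HepaRG, 48 h chemical exposure (top 100 uM, half-log 8-pt, 0.5% DMSO vehicle), duplicate wells; qRT-PCR (TaqMan, Fluidigm array) for UGT1A1 mRNA, housekeeping-normalized; bidirectional curve fit vs DMSO baseline.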
# [15] = read-out: UDP glucuronosyltransferase (UGT1A6), UGT1A6 (gene 54578); assay: LTEA_HepaRG_UGT1A6: Life Technologies and Expression Analysis (LTEA) Assay for UDP glucuronosyltransferase (UGT1A6) using HepaRG (AID 2283539); conditions: mRNA level, 48 h; actives raise or lower the signal
# Procedure, shortened: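 Differentiated HepaRG cells, ~100,000/well, were exposed for 48 h in serum-free induction medium with 0.5% DMSO to 8-point half-log series topping at 100 uM, in duplicate. mRNA measured by Fluidigm TaqMan qRT-PCR, normalized to ACTB, GAPDH and POLR2A.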
# [16] = read-out: X-box binding protein 1 (XBP1), XBP1 (gene 7494); assay: LTEA_HepaRG_XBP1: Life Technologies and Expression Analysis (LTEA) Assay for X-box binding protein 1 (XBP1) using HepaRG (AID 2283540); conditions: mRNA level, 48 h; actives raise or lower the signal
# Procedure, shortened: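 Differentiated human HepaRG cells in serum-free induction medium exposed 48 h in duplicate to eight half-log concentrations up to 100 uM in 0.5% DMSO. XBP1 mRNA measured by Fluidigm TaqMan qRT-PCR, normalized to ACTB, GAPDH, POLR2A; bidirectional fitting against DMSO.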
# [17] = LTEA_HepaRG_LDH_cytotoxicity: Cytotoxicity Assessment in the Life Technologies and Expression Analysis (LTEA) Assay (AID 2283563; active = hit-call score of the fitted dose curve at least 0.9, where 1 is the maximum;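 as to AC50: LDH activity released into spent culture medium as a marker of cell death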)
# Procedure, shortened: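 Differentiated HepaRG cells in serum-free induction medium, exposed 48 h in duplicate to 8 half-log concentrations up to 100 uM in 0.5% DMSO. Cytotoxicity from LDH measured in spent medium, fit relative to DMSO.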
# [18] = read-out: Thyroid Hormone Responsive (THRSP), THRSP (gene 7069); assay: LTEA_HepaRG_THRSP: Life Technologies and Expression Analysis (LTEA) Assay for Thyroid Hormone Responsive (THRSP) using HepaRG (AID 2283536); conditions: mRNA level, 48 h; actives raise or lower the signal
# Procedure, shortened: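 qRT-PCR read-out (Fluidigm TaqMan), housekeeping-normalized (ACTB/GAPDH/POLR2A). HepaRG, 48 h chemical exposure, 8-pt half-log series from 100 uM in 0.5% DMSO, duplicates. Bidirectional curve fit vs 0.5% DMSO baseline.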
# [19] = read-out: TIMP1, TIMP1 (gene 7076); assay: LTEA_HepaRG_TIMP1: Life Technologies and Expression Analysis (LTEA) Assay for TIMP1 using HepaRG (AID 2283534); conditions: mRNA level, 48 h; actives raise or lower the signal
# Procedure, shortened: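 Differentiated HepaRG cells exposed 48 h in serum-free induction medium, duplicates, eight half-log concentrations from 100 uM in 0.5% DMSO. TIMP1 mRNA by qRT-PCR normalized to ACTB, GAPDH, POLR2A; bidirectional fitting against DMSO.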
# Chain of Cellular tumor antigen p53 (Homo sapiens) (P04637 whole entry, looked up): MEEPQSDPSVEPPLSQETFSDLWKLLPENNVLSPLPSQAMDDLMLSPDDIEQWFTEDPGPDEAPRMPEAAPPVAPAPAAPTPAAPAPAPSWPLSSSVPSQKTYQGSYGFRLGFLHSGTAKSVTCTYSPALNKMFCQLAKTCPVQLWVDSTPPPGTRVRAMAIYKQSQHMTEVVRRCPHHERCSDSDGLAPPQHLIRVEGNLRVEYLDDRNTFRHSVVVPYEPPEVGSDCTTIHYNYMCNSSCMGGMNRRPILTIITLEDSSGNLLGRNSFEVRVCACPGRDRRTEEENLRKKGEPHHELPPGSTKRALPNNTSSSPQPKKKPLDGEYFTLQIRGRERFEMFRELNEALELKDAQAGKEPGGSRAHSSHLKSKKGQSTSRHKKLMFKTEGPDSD
# Chain of Signal transducer and activator of transcription 3 (Homo sapiens) (P40763 whole entry, looked up): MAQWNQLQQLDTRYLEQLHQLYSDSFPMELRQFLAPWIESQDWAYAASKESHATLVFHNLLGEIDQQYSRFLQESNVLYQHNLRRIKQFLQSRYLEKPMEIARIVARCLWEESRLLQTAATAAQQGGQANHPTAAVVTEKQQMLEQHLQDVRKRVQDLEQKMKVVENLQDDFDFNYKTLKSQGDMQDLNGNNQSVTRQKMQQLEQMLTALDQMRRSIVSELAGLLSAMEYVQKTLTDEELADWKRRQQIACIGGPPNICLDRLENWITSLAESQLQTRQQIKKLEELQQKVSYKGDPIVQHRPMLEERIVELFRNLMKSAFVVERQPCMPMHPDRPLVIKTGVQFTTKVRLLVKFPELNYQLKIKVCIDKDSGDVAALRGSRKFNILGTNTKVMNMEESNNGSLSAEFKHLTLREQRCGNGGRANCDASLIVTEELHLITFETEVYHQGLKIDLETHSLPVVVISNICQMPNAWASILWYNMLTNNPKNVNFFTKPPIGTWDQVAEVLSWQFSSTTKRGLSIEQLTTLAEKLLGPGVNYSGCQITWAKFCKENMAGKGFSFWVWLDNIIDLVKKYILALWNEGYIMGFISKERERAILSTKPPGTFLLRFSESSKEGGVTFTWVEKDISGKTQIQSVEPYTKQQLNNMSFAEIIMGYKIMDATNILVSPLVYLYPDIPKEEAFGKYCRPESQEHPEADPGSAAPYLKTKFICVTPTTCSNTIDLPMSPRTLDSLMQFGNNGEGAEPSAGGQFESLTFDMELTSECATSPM
structure (smiles),measurement,setting,value
Cc1cc2c(cc1C(F)(F)F)N(C(=O)Nc1ccc(Oc3cccnc3C)nc1)CC2,outcome,[1],inactive
same,outcome,[2],inactive
same,AC50,[3],30.1 µM (active)
same,outcome,[4],inactive
same,outcome,[5],inactive
same,outcome,[6],inactive
same,outcome,[7],inactive
same,outcome,[8],inactive
same,outcome,[9],inactive
same,outcome,[10],inactive
same,outcome,[11],inactive
same,AC50,[12],73.6 µM (active)
same,AC50,[13],75 µM (active)
same,AC50,[14],81.4 µM (active)
same,AC50,[15],76.1 µM (active)
same,outcome,[16],inactive
same,AC50,[17],70.5 µM (active)
CO[C@H]1/C=C/O[C@@]2(C)Oc3c(C)c(O)c4c(O)c(c(/C=N/N5CCN(C)CC5)c(O)c4c3C2=O)NC(=O)/C(C)=C\C=C\[C@H](C)[C@H](O)[C@@H](C)[C@@H](O)[C@@H](C)[C@H](OC(C)=O)[C@@H]1C,outcome,[1],inactive
same,outcome,[2],inactive
same,outcome,[3],inactive
same,outcome,[4],inactive
same,outcome,[5],inactive
same,outcome,[6],inactive
same,AC50,[7],7.81 µM (active)
same,outcome,[8],inactive
same,outcome,[9],inactive
same,outcome,[10],inactive
same,outcome,[12],inactive
same,AC50,[18],12 µM (active)
same,outcome,[13],inactive
same,outcome,[15],inactive
same,outcome,[16],inactive
same,outcome,[17],inactive
Cc1c2ccccc2c(C)c2c1ccc1ccccc12,outcome,[1],inactive
same,AC50,[3],41.2 µM (active)
same,AC50,[4],56.6 µM (active)
same,outcome,[5],inactive
same,outcome,[6],inactive
same,outcome,[7],inactive
same,AC50,[8],59.5 µM (active)
same,AC50,[9],71.1 µM (active)
same,AC50,[10],63.3 µM (active)
same,outcome,[12],inactive
same,AC50,[18],75.4 µM (active)
same,AC50,[13],54.1 µM (active)
same,AC50,[15],35 µM (active)
same,outcome,[16],inactive
same,outcome,[17],inactive
CCCCOC(=O)CC(CC(=O)OCCCC)(OC(C)=O)C(=O)OCCCC,outcome,[1],inactive
same,outcome,[2],inactive
same,outcome,[3],inactive
same,outcome,[4],inactive
same,outcome,[5],inactive
same,outcome,[6],inactive
same,outcome,[7],inactive
same,outcome,[8],inactive
same,outcome,[9],inactive
same,outcome,[10],inactive
same,outcome,[12],inactive
same,outcome,[13],inactive
same,outcome,[15],inactive
same,outcome,[16],inactive
same,outcome,[17],inactive
CCCC(=O)OCCC(C)C,outcome,[1],inactive
same,outcome,[2],inactive
same,outcome,[3],inactive
same,outcome,[4],inactive
same,outcome,[5],inactive
same,outcome,[6],inactive
same,outcome,[7],inactive
same,outcome,[8],inactive
same,outcome,[9],inactive
same,outcome,[10],inactive
same,outcome,[12],inactive
same,outcome,[13],inactive
same,outcome,[14],inactive
same,outcome,[15],inactive
same,outcome,[16],inactive
same,outcome,[17],inactive
O=c1c(-c2ccc(O)cc2)coc2cc(O)cc(O)c12,outcome,[1],inactive
same,outcome,[2],inactive
same,outcome,[3],inactive
same,outcome,[4],inactive
same,outcome,[5],inactive
same,outcome,[6],inactive
same,outcome,[7],inactive
same,outcome,[8],inactive
same,outcome,[9],inactive
same,outcome,[10],inactive
same,outcome,[19],inactive
same,outcome,[12],inactive
same,outcome,[13],inactive
same,outcome,[14],inactive
same,outcome,[15],inactive
same,outcome,[16],inactive
same,outcome,[17],inactive
